# Experimental data: PubChem BioAssay (Tox21)
# Results filed as inconclusive are left out. A call without a number means that no potency is given here. The source made the active and inactive calls. Calls come from the whole dose curve; as a rule, active = well fitted inhibition curve with a large enough effect in the repeat runs; inconclusive = weak or mixed curves; inactive = flat fitted curve, though single readings scatter.
# Molecular target: Voltage-gated inwardly rectifying potassium channel KCNH2 (Homo sapiens) (UniProt Q12809)
# Assay: Human Ether-a-go-go-Related Gene (hERG) channel small molecule antagonists: fluorescence cell-based qHTS assay (AID 1671200); note: nearly all actives have a fitted effect of over 50% in size
# Details: hERG-U2OS cells, FluxOR thallium flux fluorescence; series mostly up to 76.8 µM
# Summary of the method: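 Channel function was assessed by thallium flux. Cells seeded the previous day and kept at 37 C took up FluxOR II dye over 1 h in the dark at room temperature, then sat another 10 min before stimulation.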
# Potency is the fitted concentration of half-maximal effect.
# Chain of Voltage-gated inwardly rectifying potassium channel KCNH2 (Homo sapiens) (Q12809 whole entry, looked up): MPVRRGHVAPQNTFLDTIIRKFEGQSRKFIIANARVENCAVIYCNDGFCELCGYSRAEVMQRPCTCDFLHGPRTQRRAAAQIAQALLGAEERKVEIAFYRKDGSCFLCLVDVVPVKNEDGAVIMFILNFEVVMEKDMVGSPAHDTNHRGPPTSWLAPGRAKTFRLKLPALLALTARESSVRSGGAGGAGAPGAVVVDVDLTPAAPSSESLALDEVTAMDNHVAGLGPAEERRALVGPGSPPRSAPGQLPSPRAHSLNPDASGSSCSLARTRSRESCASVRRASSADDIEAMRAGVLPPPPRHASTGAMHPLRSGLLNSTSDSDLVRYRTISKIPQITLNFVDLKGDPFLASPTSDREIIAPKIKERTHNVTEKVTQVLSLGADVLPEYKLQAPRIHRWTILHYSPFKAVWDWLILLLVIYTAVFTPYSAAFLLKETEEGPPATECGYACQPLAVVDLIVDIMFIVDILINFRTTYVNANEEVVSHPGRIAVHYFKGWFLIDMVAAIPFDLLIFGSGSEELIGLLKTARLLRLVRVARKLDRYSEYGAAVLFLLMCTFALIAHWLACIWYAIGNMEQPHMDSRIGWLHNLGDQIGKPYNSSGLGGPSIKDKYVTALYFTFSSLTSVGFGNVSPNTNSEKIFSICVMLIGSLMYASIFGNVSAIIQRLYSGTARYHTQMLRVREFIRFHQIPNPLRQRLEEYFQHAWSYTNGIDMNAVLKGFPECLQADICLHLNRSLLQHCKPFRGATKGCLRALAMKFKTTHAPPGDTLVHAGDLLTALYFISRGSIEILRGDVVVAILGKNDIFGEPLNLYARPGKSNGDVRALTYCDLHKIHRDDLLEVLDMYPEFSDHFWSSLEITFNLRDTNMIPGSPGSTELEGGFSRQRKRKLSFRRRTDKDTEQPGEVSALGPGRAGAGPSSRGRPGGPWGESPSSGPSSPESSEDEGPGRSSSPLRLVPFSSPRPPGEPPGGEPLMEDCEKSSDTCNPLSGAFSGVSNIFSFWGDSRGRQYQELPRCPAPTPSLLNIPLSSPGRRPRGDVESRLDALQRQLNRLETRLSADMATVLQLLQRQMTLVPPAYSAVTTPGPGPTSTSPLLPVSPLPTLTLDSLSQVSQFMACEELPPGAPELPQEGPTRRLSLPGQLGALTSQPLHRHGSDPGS
row,Structure (SMILES),Potency
1,C[C@@H]1C[C@H]2[C@@H]3CCC4=CC(=O)C=C[C@]4(C)[C@@]3(Cl)[C@@H](O)C[C@]2(C)[C@@]1(OC(=O)c1ccco1)C(=O)CCl,inactive
2,OCc1c[nH]c2ccccc12,inactive
3,CC[C@H](c1ccc(O)cc1)[C@@H](CC)c1ccc(O)cc1,inactive
4,CCN(C(=O)N(CC)c1ccccc1)c1ccccc1,inactive
5,CCCCCCCCOC(=O)c1ccc(O)cc1,inactive
6,Cc1cccc(N(C)C(=S)Oc2ccc3c(c2)C2CCC3C2)c1 (configuration not stated),inactive
7,CCCCC(CC)CN=C(N)NC(N)=NCCCCCCN=C(N)NC(N)=NCC(CC)CCCC (configuration not stated),inactive
8,CCCCN1CCCC[C@H]1C(=O)Nc1c(C)cccc1C,inactive
9,ON=C1CCCC1,inactive
10,Clc1ccc(C(Cn2ccnc2)OCc2ccc(Sc3ccccc3)cc2)c(Cl)c1 (configuration not stated),9.52 µM (active)
11,O=C(NO)C1(NS(=O)(=O)c2ccc(Oc3ccc(F)cc3)cc2)CCOCC1,inactive
12,Nc1c(Cl)cc(Cl)cc1Cl,inactive
13,Oc1ccc2c(c1)-c1ccccc1C2,inactive
14,Oc1ccc(Cl)cc1Sc1cc(Cl)ccc1O,inactive
15,O=C(Nc1cccc([N+](=O)[O-])c1)c1cc2ccccc2cc1O,inactive
16,CC(C)n1nc(-c2cc3cc(O)ccc3[nH]2)c2c(N)ncnc21,inactive
17,N/C(=N\N=C\c1ccc(Cl)cc1)N/N=C/c1ccc(Cl)cc1,2.39 µM (active)
18,CC(C)(C)C(=O)OCOC(=O)[C@@H]1N2C(=O)[C@@H](NC(=O)[C@H](N)c3ccccc3)[C@H]2SC1(C)C,inactive
19,Cc1cc(O)c(Cl)c(C)c1Cl,inactive
20,Oc1cccc(-c2c3nc(c(-c4cccc(O)c4)c4ccc([nH]4)c(-c4cccc(O)c4)c4nc(c(-c5cccc(O)c5)c5ccc2[nH]5)CC4)C=C3)c1,inactive
21,Nc1cc(C(F)(F)F)ccc1S,inactive
22,Cc1[nH]cnc1C[C@H]1CCc2c(C)c3ccccc3n2C1=O,5.36 µM (active)
